Assay outcomes from PubChem.
Sampled rows, rich in hits. Any-hit rate of the full collection: about 21%.
RORgamma inh – ROR gamma (mouse) transcription inhibition; Drosophila S2 Gal4-RORgamma UAS-luciferase reporter, 20 h; Potency, µM (highest dose often 53.6 µM), hits mostly inhibitors; 310,000 tested, 5.4% active; AID 2551; further: nearly all actives have a fitted effect of over 60% in size
Target sequence (P51450 whole entry, looked up, the tested form may be a part): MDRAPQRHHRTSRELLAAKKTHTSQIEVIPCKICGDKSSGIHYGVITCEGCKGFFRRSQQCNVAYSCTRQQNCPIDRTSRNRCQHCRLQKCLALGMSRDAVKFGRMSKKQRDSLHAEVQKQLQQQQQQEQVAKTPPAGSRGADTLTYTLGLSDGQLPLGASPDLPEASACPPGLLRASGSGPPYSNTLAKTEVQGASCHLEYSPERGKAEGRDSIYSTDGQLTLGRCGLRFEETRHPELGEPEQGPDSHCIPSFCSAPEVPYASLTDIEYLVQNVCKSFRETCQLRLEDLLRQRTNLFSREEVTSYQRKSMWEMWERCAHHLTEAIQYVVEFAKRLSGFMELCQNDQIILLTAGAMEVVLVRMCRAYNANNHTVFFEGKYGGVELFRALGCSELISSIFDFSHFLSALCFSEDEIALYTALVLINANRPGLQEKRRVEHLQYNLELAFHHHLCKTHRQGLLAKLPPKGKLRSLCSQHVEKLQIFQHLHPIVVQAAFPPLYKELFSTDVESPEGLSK
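Luciferase reporter read in Schneider cells carrying Gal4-RORγ (mouse) and UAS-Photinus luciferase; cells given compound 1 h before 700 uM copper sulfate induction, then incubated 20 h at ambient temperature.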
IL1B secr inh – inhibitors of inflammasome signaling (IL-1 beta secretion); 360,000 tested, 4.7% active; activity change, % at 57.5 µM; THP-1 LPS/ATP IL-1B secretion, AlphaLISA, 16 h; hits give low values; in the data active means activity change below about -50%; inconclusive means mostly about -30% to -49%
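THP-1 cells pretreated 1 hr with compounds (up to 57.5 uM final), then stimulated with LPS (250 ng/mL final) plus ATP (1.25 mM final); secreted IL-1B measured by AlphaLISA after 16 hr, decreased signal indicating inhibition.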
DT40 TDP1 no CPT – qHTS for Inhibitors of human tyrosyl-DNA phosphodiesterase 1 (TDP1): qHTS in cells in absence of CPT | Potency, µM (highest dose often 46.2 µM), usual class: inhibitors | DT40 Tdp1-/- hTDP1 cells, no CPT, ATP luminescence, 48 h | 420,000 tested, 15% active; further: nearly all actives have a fitted effect of over 55% in size
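Luminescent ATP content (CellTiter-Glo) served as the growth readout. Knockout chicken DT40 cells expressing human TDP1 were exposed to compounds without camptothecin for a minimum 48 hr at 37 °C.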
VP16 counter – counter-screen for ROR gamma inhibitors: Gal4-VP16 reporter; 310,000 tested, 3.5% active; Drosophila S2 Gal4-VP16 UAS-luciferase, luminescence, 20 h; Potency, µM (highest dose often 53.6 µM), actives largely listed as inhibitors;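 further: Gal4-VP16 expression switched on by copper sulfate through the metallothionein promoter; nearly all actives have a fitted effect of over 50% in size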
TDP1 cell CPT – DT40-hTDP1 cell growth loss with CPT | AID 686979 | Potency, µM (doses to about 46.2 µM), usual class: inhibitors | 420,000 tested, 12% active | chicken DT40 Tdp1-/-;hTDP1 cells + 20 nM CPT, ATP luminescence, 48 h; further: nearly all actives have a fitted effect of over 55% in size
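Chicken DT40 Tdp1-/- cells stably complemented with human TDP1 were seeded at 400 cells/well in medium containing 20 nM camptothecin, exposed to pin-transferred compounds, and grown at 37 °C for at least 48 hr. Viability was read as ATP luminescence.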
ELG1 repair inh – inhibitors of ELG1-dependent DNA repair in HEK293T cells; HEK293T ELG1-luciferase reporter, luminescence, 16 h; DNA damage induced by 5-fluorouridine; Potency, µM (top dose mostly 46.1 µM), most hits filed as inhibitors; 330,000 tested, 2.3% active; AID 504467; further: nearly all actives have a fitted effect of over 55% in size
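DMSO vehicle served as the neutral condition. Each well held 2,000 cells given 5-fluorouridine plus compound; after 16 hr at 37 °C/5% CO2, ONE-Glo was added and luciferase measured 30 min later.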
Hits are given with their value; i = inactive; ? = inconclusive; nt = not tested or not shown; [ ] = dose if it differs, or a comment. Unless noted, the call rests on the fitted dose curve; in most records, active means well fitted curve in the direction sought with a large enough effect; inconclusive means small, poorly fitted or top-dose-only effect, or another doubt; inactive means no such curve, though single readings can be large; an effect the other way counts as inactive or inconclusive.

SMILES | RORgamma inh | IL1B secr inh | DT40 TDP1 no CPT | VP16 counter | TDP1 cell CPT | ELG1 repair inh
COc1cc(Nc2ncc3c(n2)CCN(Cc2cccc(C)c2)C3)cc(OC)c1 | nt | nt | 3.26µM | nt | 3.66µM | nt
COc1ccc(Cl)cc1NC(=O)CN(C)C(=O)C1COc2ccccc2O1 (stereo unspecified) | nt | i | i | nt | i | i
Cc1cc(SCC(=O)N/N=C/c2cccnc2)nc2c(C)cccc12 | i | i | i | i | i | i
Cc1cc(C)c2nc(/N=C(\N)NC(=O)c3ccccc3)nc(C)c2c1 | i | i | 16.4µM | i | i | i
CS(=O)(=O)Nc1ccc(OCc2ccccc2)cc1 | i | i | i | i | i | ?
CCOC(=O)c1cc(-c2ccccc2)n(-c2cccc(C(=O)Nc3ccc(F)c(F)c3)c2)c1C | nt | nt | i | nt | ? | nt
O=C(NC1CCCCC1)c1cccc(N2C(=O)CCC2=O)c1 | nt | i | i | nt | i | i
Cc1ccc(-n2c(=O)c3ccc(C(=O)NCc4ccco4)cc3n(CC(=O)Nc3ccccc3C(F)(F)F)c2=O)cc1 | nt | nt | i | nt | i | nt
O=C(CC1c2ccccc2C=C(c2ccsc2)N1c1ccc(-c2cccnc2)cc1)C1CC1 (stereo unspecified) | nt | i | 18.4µM | nt | ? | nt
Cc1ccc(NC(=O)CSc2nn(-c3ccccc3)c(=S)s2)cc1S(=O)(=O)N(C)C | ? | i | 5.17µM | 14.1µM | 5.17µM | 23.1µM
Cc1ccc(NC(=O)Nc2ccc3c(c2)nc(C)n3C)cc1 | i | i | i | i | i | ?
Cc1sc2nc(CSC(C)C(=O)Nc3cc(S(C)(=O)=O)ccc3Cl)[nH]c(=O)c2c1C (stereo unspecified) | nt | i | i | nt | i | i
CCCCCCCCCCCCC(C(=O)O)C(C)C(=O)O (stereo unspecified) | i | nt | i | i | i | nt
CN(C)S(=O)(=O)c1ccc2c(c1)C(=NNC(N)=O)c1cc(S(=O)(=O)N(C)C)ccc1-2 | i | i | ? | i | 16.4µM | i
C=CCn1c(Cc2cccs2)nnc1SC/C=C/c1ccccc1 | ? | i | ? | ? | ? | ?
O=C(CSc1nnc(-c2ccc(Cl)cc2)n1Cc1ccco1)Nc1ccc2c(c1)OCCO2 | ? | ? | ? | i | ? | ?
CCSC1(SCC)N=C(N)C2(C#N)C(c3ccc(OC)c(OC)c3OC)C12C#N (stereo unspecified) | 11µM | -115 | 8.2µM | 2.5µM | 6.5µM | 15µM
C=CCOC(=O)C1=C(C)NC(SCC(=O)N(CC)CC)=C(C#N)C1c1ccco1 (stereo unspecified) | i[0.365 µM] | i | ? | nt | i | 8.2µM
Cc1ccnc2cc(Cl)cc(Cl)c12 | nt | nt | i | nt | i | nt
c1csc(Cn2c(-c3cccs3)nc3ccccc32)c1 | ? | i | i | ? | ? | i
O=C(COc1ccccc1F)Nc1ccc2[nH]c(=O)[nH]c2c1 | nt | i | i | nt | i | i
CN(C)c1ccc(-c2nc(-c3ccccn3)no2)cc1[N+](=O)[O-] | nt | nt | 18µM | nt | i | nt
COc1cccc(CNC(=O)c2cnc3c(-c4ccc(F)cc4)c(C)nn3c2C)c1 | nt | nt | i | nt | i | nt
COc1cc(/C=C2\C(=O)ON=C2c2ccccc2)cc(OC)c1OC | i | -116.7 | 16.4µM | i | ? | ?
COCCNC(=O)CN1C(=O)c2cccnc2Sc2ccccc21 | nt | nt | i | nt | i | nt
SMILES | RORgamma inh | IL1B secr inh | DT40 TDP1 no CPT | VP16 counter | TDP1 cell CPT | ELG1 repair inh
COC(=O)c1ccc(CSc2ccc3nnc(-c4ccccn4)n3n2)o1 | 11µM | i | ? | ? | i | i
O=C(Nc1nnc(-c2ccc3c(c2)CCCC3)o1)c1c(F)cccc1F | 0.5µM | i | i | 4.5µM | i | ?
CC(C)(C)OC(=O)N(Cc1ccccc1)Cc1ccccc1OCc1cccc(NC(=O)c2ccccc2)c1 | nt | i | 16µM | nt | 16µM | nt
O=C(N/N=C/c1ccccn1)c1cc(-c2ccc(Br)s2)[nH]n1 | 18µM | i | ? | i | ? | i
COc1ccc(O)c(/C=c2/sc3nc4cc(C)c(C)cc4n3c2=O)c1 | ? | i | 16µM | ? | 16µM | ?
Cc1ccc(CNC(=O)c2c(Nc3c(C)cccc3C)sc(C(=O)c3ccccc3)c2N)cc1 | nt | nt | 15µM | nt | 8.2µM | nt
CC(CC(=O)NCc1ccc(F)cc1)c1ccccc1 (stereo unspecified) | i | i | i | i | i | i
CCc1nnc(NC(=O)CSc2nccn2-c2ccccc2)s1 | i | i | i | i | i | i
Cc1cccc(NC(=O)CSc2nc(-c3cccs3)cc(C(F)(F)F)c2C#N)c1C | nt | nt | i | nt | i | nt
CCCCCCCCN1C(=O)[C@H](CC(=O)NCc2ccc(C)o2)C[C@@]2(C(=O)OC)CCCCC=C12 | nt | -53.9 | 20.6µM | nt | ? | nt
COc1cc(NC(=S)N2CCc3ccccc3C2)cc(OC)c1 | 14µM | i | i | ? | i | i
CCOCCCNC(=O)Cn1ncc2c([nH]c3ccc(C)cc32)c1=O | nt | nt | i | nt | ? | nt
CCOC(=O)c1c(-c2ccc(F)cc2)csc1/N=C/N(C)C | i | -87.2 | i | i | i | i
O=Cc1nccc2ccccc12 | nt | i | 6.5µM | nt | 9.2µM | nt
CC(=O)N1CCOc2cc(S(=O)(=O)NCc3ccc(C)cc3)c(C)cc21 | nt | nt | i | nt | i | nt
Cc1cc(-c2n[nH]c(=S)n2/N=C/c2cc([N+](=O)[O-])ccc2Cl)n[nH]1 | i | i | 18.4µM | i | 5.17µM | i
CC(Sc1ncc(S(=O)(=O)c2ccc(C(C)C)cc2)c(N)n1)C(=O)Nc1ccccc1 (stereo unspecified) | nt | nt | 26µM | nt | 16µM | nt
CC1=CC(Cc2ccccc2)N(C)C(C(N)=O)C1 (stereo unspecified) | nt | i | i | nt | i | nt
O=C1C=C(NCCO)C(=O)c2cnccc21 | 3.5µM | nt | nt | 6.3µM | nt | nt
CCCCn1c(N)c(N(CCOC)C(=O)COC(=O)COc2ccc(CC)cc2)c(=O)[nH]c1=O | nt | i | i | nt | i | i
